Test results reported in PubChem BioAssay AID605 (National Center for Advancing Translational Sciences (NCATS), 2007).
The whole screen tested about 71,000 compounds, of which about 35 (0.05%) were called active. Calls follow the shape of the dose curve; as a rule, active = well fitted curve in the direction sought with a large enough effect; inconclusive = small, poorly fitted or top-dose-only effect, or effect the other way; inactive = flat fitted curve, though single readings scatter. The list is a sample of the results.

biological target: tRNA threonylcarbamoyladenosine biosynthesis protein TsaE (Escherichia coli (strain K12)) (UniProt P0AF67); experiment: qHTS Assay for Inhibitors of YjeE; conditions: purified YjeE enzyme, qHTS inhibition assay
Procedure: NIH Molecular Libraries Screening Centers Network [MLSCN]
NIH Chemical Genomics Center [NCGC]
Assay Provider: Eric Brown, McMaster University
YjeE is an essential E.coli protein of unknown function that binds adenosine diphosphate (ADP). A complex of YjeE and BODIPY Texas Red-labeled ADP probe (Invitrogen, catalog number A22359) is incubated with library members. Inhibitors of YjeE-ADP binding are detected by a decrease in the fluorescence polarization (FP) of the fluorophore. Purified YjeE was supplied by Chand Mangat and Eric Brown, McMaster University.
NCGC Assay Protocol Summary:
2 uM probe/10 uM YjeE in columns 1, 2, 5-48. Titration of ADP control (from 40 mM, then 1:2) pin-transferred to top half of column 2. Column 1 and bottom half of column 2 are neutral.
Two and a half uL of reagents were dispensed to 1536-well Greiner black plates. Compounds and controls (20 nL) were transferred via Kalypsys PinTool. The plates were incubated for 15 min at room temperature, and then read on ViewLux (Perkin-Elmer) High-throughput CCD imager using BODIPY polarization filter set and 30 seconds exposure time. During dispense, reagent bottle was kept submerged into 4 deg C water bath and all liquid lines were covered with aluminum foil to minimize probe and protein degradation.
Keywords: NIH Roadmap, MLSCN, MLI, MLSMR, qHTS, NCGC, YjeE

outcome, inactive:
CCCCC(CC)CN (centres undefined)
Cc1ccccc1Nc1nc(N)nc(CN2CCN(c3ccccn3)CC2)n1
COc1c(F)c(F)c(-c2csc(N)n2)c(F)c1F
COC(=O)[C@H]1C[C@@H]1[C@H](NC(=O)Oc1ccc(F)cc1)c1ccccc1
COC(=O)C(C)C1Sc2ccccc2NC1=O (centres undefined)
CC(C)(CNCC(O)c1ccccc1)N1CCOCC1 (centres undefined)
Cc1cnc(CNc2ncncc2-c2ccccc2Cl)cn1
COc1ccc(C2C3=C(OC(C)=O)c4ccccc4C3=Nc3c2c(=O)n(C)c(=O)n3C)cc1 (centres undefined)
Cn1c(-c2ccc(C(=O)c3ccccc3)s2)nc2ccccc21
COc1ccccc1-c1nc(C(F)(F)F)c(OC)o1
Nc1nc(N)c2[nH]c(CNc3ccc(C(=O)O)cc3)nc2n1
CCCc1nc2ccccc2c(=O)n1/N=C/c1ccc(O)c(O)c1
CC(C)[C@@H](CC(=O)N[C@@H]1CCNC[C@H]1C(=O)N[C@H](CC(=O)N[C@@H](CCC(=O)O)CC(=O)O)Cc1ccccc1)NC(=O)C[C@H](CO)NC(=O)[C@@H]1CNCC[C@H]1N
COc1ccc2nc(NC3=NCN(CC4CCCO4)CN3)nc(C)c2c1 (centres undefined)
Cc1cc(OCC(=O)O)c(Cl)cc1Cl
Cc1cc(NC(=O)COC(=O)c2ccc(F)c(S(=O)(=O)N3CCOCC3)c2)no1
COc1ccc(C(=O)CSc2nccc(=O)[nH]2)cc1
CCOC(=O)c1ccc(NC(=O)CS(=O)(=O)c2cn(CC)c3ccccc23)cc1
Cc1cc(=O)[nH]c(SCC(N)=O)c1C#N
CSCCC(NC(=O)c1ccc(=O)n(C)n1)c1nc2ccccc2[nH]1 (centres undefined)
O=C(NCc1ccc(Cl)cc1)c1cc2c(nc3sccn32)s1
CC(C)(C)NCC[C@@H](O)c1cc(C(F)(F)F)nc2c(C(F)(F)F)cccc12
COc1nc(Oc2ccc(=O)n(C)n2)nc(N(C)C)n1
CCCCNC(=O)CSc1nccn1Cc1ccccc1
C1CCC2OC2C1 (centres undefined)
O=c1c(-c2cc(F)cc(F)c2)nc2cnc(Oc3ccccc3)nc2n1C[C@H]1CCCO1
CCOC(=O)c1ccc(NC(=O)CSc2nnc(COc3ccccc3OC)n2C)cc1
C[C@]1(C(=O)NCCc2c[nH]c3ccccc23)C=C[C@@H](Cc2ccccc2)N1C(=O)c1ccccc1
N#Cc1ccc(C(c2nnnn2CCc2ccccc2)N2CCCCCC2)cc1 (centres undefined)
COc1ccc(N2C(=O)C3CCCN3C2c2cccs2)cc1 (centres undefined)
COc1ccc(C)cc1S(=O)(=O)NC1CCCCC1
O=C1c2oc3ccccc3c(=O)c2C(c2cccc(O)c2)N1c1ccccn1 (centres undefined)
CC(=O)CC(C)C
COC(=O)N1CCC2(CCCN(Cc3ccccc3OC)C2)CC1
COc1ccc(OC)c(Nc2nc(-c3ccc(O)c(O)c3)cs2)c1
FC(F)(F)c1ccccc1-c1cc(NCc2ccccc2)ncn1
CN1[C@@H]2CC[C@H]1CC(NC(=O)c1nn(C)c3ccccc13)C2 (some centres undefined)
C[C@]12CC[C@@H]3C(=CCc4cc(O)ccc43)[C@@H]1CCC2=O
Cc1cc(=O)n(C)c(=O)n1CCCNc1ccccc1
CC(C)c1ccc2c([Si](C)(C)C)c3c(nc2c1)-c1cccc(=O)n1C3
COc1ccc(N2C(=O)CCC(C(=O)N(C)C3CCCCC3)C2c2ccc(OC)c(OC)c2)cc1 (centres undefined)
C[N+](C)(CCCCCC[N+](C)(C)CCCN1C(=O)c2cccc3cccc(c23)C1=O)CCCN1C(=O)c2cccc3cccc(c23)C1=O
COc1ccc(Cl)cc1S(=O)(=O)N1CCN(CC(=O)C(C)(C)C)CC1
CN1CCN(S(=O)(=O)c2ccc3[nH]cc(C(=O)O)c(=O)c3c2)CC1
Cc1ccc(C)c(N2CCN(C(=O)CCc3nc4ccccc4[nH]3)CC2)c1
O=Cc1c(Cl)cccc1Cl
COc1cccc(N(CC(=O)Nc2cccc(N(C)S(C)(=O)=O)c2)S(C)(=O)=O)c1
COc1ccccc1NC1=NC2(CCCC2)N=C(N)N1
CCOc1ccc2[nH]c(=O)c(C(c3nnnn3CCOC)N3CCOCC3)cc2c1 (centres undefined)
COC(=O)C1(C)C=CC2(CCCCC2)N1C(C)=O (centres undefined)
CC/C=C/C/C=C/C/C=C/CCCCCCCC(=O)OCC
O=C(OC(C(=O)NC1CCCC1)c1ccc(F)cc1)c1ccno1 (centres undefined)
O=c1cnc2cnc(Nc3ccccc3)nc2n1Cc1ccc(F)cc1
COCCn1c(SCC(=O)Nc2cc(Cl)ccc2OC)nc2c(c1=O)SC(C)C2 (centres undefined)
C=C(C)c1cccc(C(C)(C)NC(=O)N2CCN(c3ncccn3)CC2)c1
O=C(Cl)c1ccccc1[N+](=O)[O-]
CCOC(=O)CN(C(=O)CN1CCOCC1)c1ccc(Br)cc1
CC(C)NC(=O)N1CC[C@@]2(CCCN(C(=O)c3ccco3)C2)C1
S=c1[nH]nc(SCc2ccccc2Cl)c2[nH]cnc12
CSc1cccc(NC(=O)CSc2ccccc2)c1
Cc1ccc2oc(=O)c3cnn(CC(=O)N4CCN(c5ccccn5)CC4)c3c2c1
O=C(CNS(=O)(=O)c1cccc(C(F)(F)F)c1)Nc1ccccc1F
COC(=O)[C@@]1(Cc2ccccc2)[C@H]2c3cc(C(=O)N4CCCC4)n(Cc4ccc(C)o4)c3C[C@H]2CN1C(=O)c1ccccc1
COc1ncc2nc(-c3ccc(Cl)cc3)c(=O)n(C)c2n1
CC(c1ccco1)N(C(=O)c1ccc(S(=O)(=O)N2CCCCC2)cc1)c1ccccn1 (centres undefined)
CC(C)NS(=O)(=O)c1ccc(OCC(=O)Nc2ccc3c(c2)OCCO3)cc1
Cc1ccc(-n2c(SCC(=O)Nc3ccc4c(c3)OCO4)nnc2-c2ccoc2C)cc1
CCOC(=O)NC(C(F)(F)F)(C(F)(F)F)P(=O)(c1ccccc1)c1ccccc1
CCCC(=O)N1c2ccc(-c3csc(N)n3)cc2CC1C (centres undefined)
